From PubChem BioAssay (NCATS)
Results filed as inconclusive are left out. Active and inactive are the calls of the source. Calls follow the shape of the dose curve; as a rule, active = well fitted curve in the direction sought with a large enough effect; inconclusive = small, poorly fitted or top-dose-only effect, or another doubt; inactive = no such curve, though single readings can be large; an effect the other way counts as inactive or inconclusive.

Tests used:
[1] = Quantitative High-Throughput drug screen in 47 multiple myeloma cell lines against the NCATS MIPE library collection: JIM3_ECACC cell viability assay (AID 1918963; also: nearly all actives have a fitted effect of over 35% in size)
In short: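 Primary qHTS used for cherry-picking: cells at 500/well, library compounds for 48 h (37C, 5% CO2), luminescent ATP assay.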

[2] = Quantitative High-Throughput drug screen in 47 multiple myeloma cell lines against the NCATS MIPE library collection: JIM1_ECACC cell viability assay (AID 1918964)
In short: (§1)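 Luminescent ATP measurement with CellTiter-Glo gives viability, scaled between DMSO-only wells (100%) and media-only wells (0%). Cells, 500 per well, faced library compounds for 48 hours at 37C.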

[3] = Quantitative High-Throughput drug screen in 47 multiple myeloma cell lines against the NCATS MIPE library collection: INA6_PLB cell viability assay (AID 1918965; also: nearly all actives have a fitted effect of over 55% in size)
In short: (§2)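 We plated 500 myeloma cells per well, pinned in MIPE 4.0 compounds, and incubated for 48 hours at 37C. ATP was then quantified with CellTiter-Glo, with DMSO and media-only wells defining 100% and 0%.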

[4] = Quantitative High-Throughput drug screen in 47 multiple myeloma cell lines against the NCATS MIPE library collection: JJN3_DSMZ cell viability assay (AID 1918966; also: nearly all actives have a fitted effect of over 50% in size)
In short: as §1

[5] = Quantitative High-Throughput drug screen in 47 multiple myeloma cell lines against the NCATS MIPE library collection: H1112_PLB cell viability assay (AID 1918967; also: nearly all actives have a fitted effect of over 30% in size)
In short: as §1

[6] = Quantitative High-Throughput drug screen in 47 multiple myeloma cell lines against the NCATS MIPE library collection: Karpas25_ECACC cell viability assay (AID 1918968; also: nearly all actives have a fitted effect of over 35% in size)
In short: as §1

[7] = Quantitative High-Throughput drug screen in 47 multiple myeloma cell lines against the NCATS MIPE library collection: KMS27_JCRB cell viability assay (AID 1918970); also: nearly all actives have a fitted effect of over 30% in size
In short: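 Each line is seeded at 500 cells per well and treated with library compounds for 48 hours under 37 °C, 5% CO2. CellTiter-Glo is then added for 5 min at room temperature before median relative luminescence is recorded.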

[8] = Quantitative High-Throughput drug screen in 47 multiple myeloma cell lines against the NCATS MIPE library collection: KMS12BM_JCRB cell viability assay (AID 1918971); also: nearly all actives have a fitted effect of over 35% in size
In short: (§3)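 qHTS of the MIPE 4.0 collection: 500 myeloma cells/well, 48 h drug exposure at 37C in 5% CO2, then CellTiter-Glo for 5 min at room temperature before luminescence reading.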

[9] = Quantitative High-Throughput drug screen in 47 multiple myeloma cell lines against the NCATS MIPE library collection: KMS20_JCRB cell viability assay (AID 1918973); also: nearly all actives have a fitted effect of over 45% in size
In short: as §1

[10] = Quantitative High-Throughput drug screen in 47 multiple myeloma cell lines against the NCATS MIPE library collection: KMS26_JCRB cell viability assay (AID 1918975); also: nearly all actives have a fitted effect of over 45% in size
In short: as §3

[11] = Quantitative High-Throughput drug screen in 47 multiple myeloma cell lines against the NCATS MIPE library collection: MMM1_PLB cell viability assay (AID 1918976); also: nearly all actives have a fitted effect of over 35% in size
In short: (§4)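 Plated at 500 cells per well, myeloma lines received MIPE 4.0 compounds by pin tool. Following 48 h culture at 37 °C, CellTiter-Glo luminescence gave viability relative to DMSO and media-only controls.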

[12] = Quantitative High-Throughput drug screen in 47 multiple myeloma cell lines against the NCATS MIPE library collection: MOLP8_DSMZ cell viability assay (AID 1918977); also: nearly all actives have a fitted effect of over 45% in size
In short: as §4

[13] = Quantitative High-Throughput drug screen in 47 multiple myeloma cell lines against the NCATS MIPE library collection: NCIH929_DSMZ cell viability assay (AID 1918978); also: nearly all actives have a fitted effect of over 35% in size
In short: as §4

[14] = Quantitative High-Throughput drug screen in 47 multiple myeloma cell lines against the NCATS MIPE library collection: MM1S_ATCC cell viability assay (AID 1918980); also: nearly all actives have a fitted effect of over 45% in size
In short: as §4

[15] = Quantitative High-Throughput drug screen in 47 multiple myeloma cell lines against the NCATS MIPE library collection: MM1R_ATCC cell viability assay (AID 1918981); also: nearly all actives have a fitted effect of over 35% in size
In short: as §4

[16] = Quantitative High-Throughput drug screen in 47 multiple myeloma cell lines against the NCATS MIPE library collection: LP1_DSMZ cell viability assay (AID 1918982); also: nearly all actives have a fitted effect of over 35% in size
In short: as §4

[17] = Quantitative High-Throughput drug screen in 47 multiple myeloma cell lines against the NCATS MIPE library collection: KMS28PE_JCRB cell viability assay (AID 1918983); also: nearly all actives have a fitted effect of over 35% in size
In short: as §4

[18] = Quantitative High-Throughput drug screen in 47 multiple myeloma cell lines against the NCATS MIPE library collection: KMS21BM_JCRB cell viability assay (AID 1918974); details: ATP luminescence, 48 h; viability: at 45.8 µM (top of the series) unless noted
In short: as §1

[19] = Quantitative High-Throughput drug screen in 47 multiple myeloma cell lines against the NCATS MIPE library collection: OCIMY1_PLB cell viability assay (AID 1918979); also: nearly all actives have a fitted effect of over 35% in size
In short: as §4

[20] = Quantitative High-Throughput drug screen in 47 multiple myeloma cell lines against the NCATS MIPE library collection: KMS12PE_JCRB cell viability assay (AID 1918972); also: nearly all actives have a fitted effect of over 30% in size
In short: as §2

Measured: Potency
Potency is read from the fitted curve at half-maximal effect.

CCS(=O)(=O)c1cccc(-c2cc(C(=O)NC3CCN(C)CC3)c(C)c3[nH]c4ncc(C)cc4c23)c1
active: [1] 0.935 µM | [2] 0.935 µM | [3] 418 nM | [4] 1.66 µM | [5] 4.69 µM | [6] 1.18 µM | [7] 1.32 µM | [8] 5.9 µM | [9] 1.32 µM | [10] 2.96 µM | [11] 4.18 µM | [12] 1.05 µM | [13] 1.18 µM | [14] 1.66 µM | [15] 1.66 µM | [16] 7.43 µM | [17] 1.87 µM

CNC(=O)c1cc(Oc2ccc(NC(=O)Nc3cc(C(C)(C)C)nn3-c3ccc4ncccc4c3)c(F)c2)ccn1
active: [1] 3.32 µM | [2] 7.43 µM | [3] 3320 nM | [4] 2.96 µM | [5] 4.18 µM | [6] 6.62 µM | [7] 23.5 µM | [8] 5.9 µM | [9] 5.9 µM | [18] 4180 nM | [10] 9.35 µM | [11] 14.8 µM | [12] 4.18 µM | [13] 4.69 µM | [19] 16.6 µM | [14] 11.8 µM | [15] 7.43 µM | [16] 10.5 µM | [17] 9.35 µM

C[C@@H]1COC(Nc2ccc3ncnc(Nc4ccc(OCc5nccs5)c(Cl)c4)c3c2)=N1
active: [1] 2.35 µM | [2] 13.2 µM | [3] 4690 nM | [4] 20.9 µM | [5] 1.32 µM | [6] 2.64 µM | [7] 9.35 µM | [8] 14.8 µM | [20] 16.6 µM | [10] 20.9 µM | [11] 23.5 µM | [13] 3.32 µM | [14] 4.18 µM | [16] 26.4 µM

CN1CCN(c2cc(C(=O)Nc3ccc4c(c3)-c3c(c(C(N)=O)nn3-c3ccc(F)cc3)CC4)c(Cl)cn2)CC1
active: [1] 6.62 µM | [2] 8.33 µM | [3] 1050 nM | [4] 0.235 µM | [5] 2.35 µM | [6] 2.35 µM | [7] 7.43 µM | [8] 23.5 µM | [20] 20.9 µM | [9] 2.96 µM | [10] 10.5 µM | [12] 26.4 µM | [13] 0.743 µM | [19] 26.4 µM | [14] 3.32 µM | [15] 20.9 µM | [16] 23.5 µM

Cc1cc(Nc2ncnc3ccc(-c4ccc(CNCCS(C)(=O)=O)o4)cc23)ccc1Oc1ccn2ncnc2c1
active: [1] 9.35 µM | [2] 5.26 µM | [3] 1870 nM | [4] 18.7 µM | [5] 6.62 µM | [6] 0.332 µM | [7] 2.64 µM | [8] 18.7 µM | [20] 5.26 µM | [9] 2.09 µM | [10] 26.4 µM | [11] 3.32 µM | [12] 20.9 µM | [13] 4.18 µM | [14] 5.9 µM | [15] 20.9 µM | [16] 7.43 µM | [17] 23.5 µM

COc1ccc(-c2cc3c(C)nc(N)nc3n(C3CCC(OCCO)CC3)c2=O)cn1 (configuration not stated)
active: [1] 0.0662 µM | [2] 0.0074 µM | [3] 148 nM | [4] 0.0833 µM | [5] 0.662 µM | [6] 0.0264 µM | [7] 0.0264 µM | [8] 0.059 µM | [20] 0.372 µM | [9] 0.0264 µM | [10] 0.148 µM | [11] 0.0148 µM | [12] 0.0372 µM | [13] 0.0093 µM | [14] 0.0372 µM | [15] 0.0148 µM | [16] 0.0148 µM

Cn1cc(-c2[nH]c3cc(NC(=O)[C@H](N)C4CCCCC4)cc4c3c2C=NNC4=O)cn1
active: [1] 5.26 µM | [2] 0.296 µM | [3] 209 nM | [4] 0.662 µM | [5] 0.935 µM | [6] 0.935 µM | [7] 0.148 µM | [8] 1.05 µM | [9] 0.935 µM | [18] 166 nM | [10] 8.33 µM | [11] 1.32 µM | [12] 0.526 µM | [13] 1.32 µM | [14] 1.18 µM | [15] 1.05 µM | [17] 1.48 µM

OCCCNc1cc(-c2ccnc(Nc3cccc(Cl)c3)n2)ccn1
active: [1] 0.0526 µM | [2] 0.0526 µM | [3] 26.4 nM | [4] 0.0935 µM | [5] 0.059 µM | [6] 0.0418 µM | [7] 0.0418 µM | [8] 0.132 µM | [9] 0.0418 µM | [18] 37.2 nM | [10] 0.132 µM | [11] 0.166 µM | [13] 0.0296 µM | [19] 0.235 µM | [14] 0.118 µM | [15] 0.0935 µM | [16] 0.105 µM | [17] 0.148 µM
